The record followed here is PubChem BioAssay (Tox21).

The target of test [1] is Nuclear receptor subfamily 1 group I member 2 (Homo sapiens) (UniProt O75469). The experiment in a line: CYP3A4 induction through human pregnane X receptor (PXR) by small molecules, qHTS assay (AID 1346984). Further: nearly all actives have a fitted effect of over 40% in size. The settings on record: DPX-2 HepG2 PXR, CYP3A4-luciferin luminescence, 24 h; series mostly up to 46.1 µM. Summed up:
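HepG2-derived DPX-2 line carrying PXR plus a CYP3A4-promoter luciferase reporter; cells plated 5 hr, compound-exposed 24 hr at 37C. CYP3A4 activity probed with 3uM (final) Luciferin-IPA for 3hr, then luciferase read after One-Glo.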
A general note: Quantitative high-throughput screening tests each substance at several concentrations.

For test [2] the target is unchanged. Put plainly: Human pregnane X receptor (PXR) activation by small molecules, qHTS assay (AID 1346985). Further: nearly all actives have a fitted effect of over 40% in size. Conditions: DPX-2 HepG2 CYP3A4-luciferase, 24 h; series mostly up to 38.3 µM. Summed up: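 DPX-2 cells (HepG2 co-transfected with a PXR response element and a CYP3A4-promoter luciferase construct) were seeded at 2,000 per well, rested 5 hr at 37C, then exposed to DMSO-dissolved compounds for 24 hr. Activation was read as luciferase luminescence.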

The target in test [3] is Cytochrome P450 2D6 (Homo sapiens) (UniProt P10635). Put plainly: Cytochrome P450 Family 2 Subfamily D Member 6 (CYP2D6) small molecule antagonists: luciferase reporter qHTS assay (AID 1671196). Further: potency means the concentration at half of the fitted maximal effect; nearly all actives have a fitted effect of over 50% in size. Conditions: P450-Glo CYP2D6 enzyme assay, luciferin luminescence, 1 h; series mostly up to 115 µM. The essentials:
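Luminogenic proluciferin substrate, CYP2D6 enzyme; 10 min RT preincubation with compound, NADPH regeneration system added, 1 h RT. Stop/detection reagent, 20 min RT, luminescence read (RLU). Signal proportional to CYP activity.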

Test [4] deals with Cytochrome P450 2C19 (Homo sapiens) (UniProt P33261). Put plainly: Cytochrome P450 Family 2 Subfamily C Member 19 (CYP2C19) small molecule antagonists: luciferase reporter qHTS assay (AID 1671197). Further: potency means the concentration at half of the fitted maximal effect; nearly all actives have a fitted effect of over 65% in size. The settings on record: P450-Glo CYP2C19 enzyme, luciferin luminescence, 1 h; series mostly up to 115 µM. The essentials: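 Relative luminescence units recorded 20 min after the detection reagent stopped a 1 h, 37C CYP2C19 reaction on proluciferin substrate, which was started by NADPH regeneration following 10 min room-temperature compound preincubation; ketoconazole positive control.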

Test [5] deals with Cytochrome P450 1A2 (Homo sapiens) (UniProt P05177). Put plainly: Cytochrome P450 Family 1 Subfamily A Member 2 (CYP1A2) small molecule antagonists: luciferase reporter qHTS assay (AID 1671199). Further: potency means the concentration at half of the fitted maximal effect; nearly all actives have a fitted effect of over 50% in size. Conditions: P450-Glo CYP1A2 enzyme, luciferin luminescence, 1 h; series mostly up to 115 µM. The essentials:
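Luminescence readout (relative luminescence units) after luciferin detection reagent, 20 min RT. Preceded by 1 h room-temperature CYP1A2 reaction with NADPH regeneration solution following 10 min compound preincubation with enzyme and proluciferin substrate. Furafylline positive control.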
Background: In a reporter assay the amount or activity of a reporter protein is the signal.

The target in test [6] is Voltage-gated inwardly rectifying potassium channel KCNH2 (Homo sapiens) (UniProt Q12809). The experiment in a line: Human Ether-a-go-go-Related Gene (hERG) channel small molecule antagonists: fluorescence cell-based qHTS assay (AID 1671200). Further: potency means the concentration at half of the fitted maximal effect; nearly all actives have a fitted effect of over 50% in size. Conditions: hERG-U2OS cells, FluxOR thallium flux fluorescence; series mostly up to 76.8 µM. Summed up:
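hERG-U2OS cells plated overnight at 37 C, loaded with FluxOR II dye 1 h at RT in dark; after 10 min, thallium stimulus added. Fluorescence (480/540 nm) read kinetically for 2 min at 1 s intervals.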
For orientation: Block of hERG is tested as a sign of cardiac risk.

The target of test [7] is Cytochrome P450 3A4 (Homo sapiens) (UniProt P08684). The experiment in a line: Cytochrome P450 Family 3 Subfamily A Member 4 (CYP3A4) small molecule antagonists: luciferase reporter qHTS assay (AID 1671201). Further: nearly all actives have a fitted effect of over 50% in size. The settings on record: P450-Glo CYP3A4 enzyme, luciferin luminescence, 1 h; series mostly up to 115 µM. The essentials: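 P450-Glo CYP3A4 luminescent assay: compounds preincubated 10 min at room temperature with enzyme and proluciferin substrate, NADPH regeneration added, 1 h room-temperature reaction, stopped with luciferin detection reagent; luminescence read after 20 min. Ketoconazole positive control.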

Test [8] addresses Cytochrome P450 2C9 (Homo sapiens) (UniProt P11712). Put plainly: Cytochrome P450 Family 2 Subfamily C Member 9 (CYP2C9) small molecule antagonists: luciferase reporter qHTS assay (AID 1671198). The settings on record: P450-Glo CYP2C9 enzyme assay, luciferin luminescence; series mostly up to 115 µM. Summed up: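 CYP2C9 activity was measured with a P450-Glo proluciferin substrate. Enzyme–substrate mix was held with compound for 10 min at room temperature, then NADPH regeneration solution was added for 1 h at 37C. Luciferin product was read as luminescence.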

Structures are written as SMILES. Records with an inconclusive call do not appear. The source made the active and inactive calls. The call rests on the fitted dose curve; in most records, active means well fitted curve in the direction sought with a large enough effect in the repeat runs; inconclusive means weak or mixed curves; inactive means no such curve, though single readings can be large; an effect the other way counts as inactive or inconclusive.

Chain of Cytochrome P450 2D6 (Homo sapiens) (P10635 whole entry, looked up): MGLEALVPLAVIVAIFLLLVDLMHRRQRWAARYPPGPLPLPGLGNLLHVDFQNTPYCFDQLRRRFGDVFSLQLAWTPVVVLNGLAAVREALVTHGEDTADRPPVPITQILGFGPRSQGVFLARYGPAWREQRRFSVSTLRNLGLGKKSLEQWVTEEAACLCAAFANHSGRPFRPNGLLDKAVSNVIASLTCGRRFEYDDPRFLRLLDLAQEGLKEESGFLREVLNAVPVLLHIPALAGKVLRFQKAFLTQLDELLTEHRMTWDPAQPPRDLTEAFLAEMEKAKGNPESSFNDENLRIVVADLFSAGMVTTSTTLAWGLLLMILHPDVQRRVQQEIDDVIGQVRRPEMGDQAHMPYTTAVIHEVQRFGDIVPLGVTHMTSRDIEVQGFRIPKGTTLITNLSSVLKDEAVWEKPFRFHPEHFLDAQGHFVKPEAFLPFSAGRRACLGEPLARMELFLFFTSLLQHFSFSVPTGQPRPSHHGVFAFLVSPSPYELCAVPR
Chain of Cytochrome P450 2C19 (Homo sapiens) (P33261 whole entry, looked up): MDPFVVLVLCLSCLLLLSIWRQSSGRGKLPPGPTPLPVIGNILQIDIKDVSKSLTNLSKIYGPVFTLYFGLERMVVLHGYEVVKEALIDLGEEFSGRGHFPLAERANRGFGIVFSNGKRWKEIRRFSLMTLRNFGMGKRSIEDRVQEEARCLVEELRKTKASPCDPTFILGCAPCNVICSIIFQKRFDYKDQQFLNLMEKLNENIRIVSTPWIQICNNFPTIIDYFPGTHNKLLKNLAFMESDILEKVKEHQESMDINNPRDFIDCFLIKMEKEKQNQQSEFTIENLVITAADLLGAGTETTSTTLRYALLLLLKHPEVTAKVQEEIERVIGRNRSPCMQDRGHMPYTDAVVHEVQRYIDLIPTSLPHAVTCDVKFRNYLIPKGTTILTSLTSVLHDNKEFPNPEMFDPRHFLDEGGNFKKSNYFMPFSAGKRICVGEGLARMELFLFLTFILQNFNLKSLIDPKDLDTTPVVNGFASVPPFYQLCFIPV
Chain of Voltage-gated inwardly rectifying potassium channel KCNH2 (Homo sapiens) (Q12809 whole entry, looked up): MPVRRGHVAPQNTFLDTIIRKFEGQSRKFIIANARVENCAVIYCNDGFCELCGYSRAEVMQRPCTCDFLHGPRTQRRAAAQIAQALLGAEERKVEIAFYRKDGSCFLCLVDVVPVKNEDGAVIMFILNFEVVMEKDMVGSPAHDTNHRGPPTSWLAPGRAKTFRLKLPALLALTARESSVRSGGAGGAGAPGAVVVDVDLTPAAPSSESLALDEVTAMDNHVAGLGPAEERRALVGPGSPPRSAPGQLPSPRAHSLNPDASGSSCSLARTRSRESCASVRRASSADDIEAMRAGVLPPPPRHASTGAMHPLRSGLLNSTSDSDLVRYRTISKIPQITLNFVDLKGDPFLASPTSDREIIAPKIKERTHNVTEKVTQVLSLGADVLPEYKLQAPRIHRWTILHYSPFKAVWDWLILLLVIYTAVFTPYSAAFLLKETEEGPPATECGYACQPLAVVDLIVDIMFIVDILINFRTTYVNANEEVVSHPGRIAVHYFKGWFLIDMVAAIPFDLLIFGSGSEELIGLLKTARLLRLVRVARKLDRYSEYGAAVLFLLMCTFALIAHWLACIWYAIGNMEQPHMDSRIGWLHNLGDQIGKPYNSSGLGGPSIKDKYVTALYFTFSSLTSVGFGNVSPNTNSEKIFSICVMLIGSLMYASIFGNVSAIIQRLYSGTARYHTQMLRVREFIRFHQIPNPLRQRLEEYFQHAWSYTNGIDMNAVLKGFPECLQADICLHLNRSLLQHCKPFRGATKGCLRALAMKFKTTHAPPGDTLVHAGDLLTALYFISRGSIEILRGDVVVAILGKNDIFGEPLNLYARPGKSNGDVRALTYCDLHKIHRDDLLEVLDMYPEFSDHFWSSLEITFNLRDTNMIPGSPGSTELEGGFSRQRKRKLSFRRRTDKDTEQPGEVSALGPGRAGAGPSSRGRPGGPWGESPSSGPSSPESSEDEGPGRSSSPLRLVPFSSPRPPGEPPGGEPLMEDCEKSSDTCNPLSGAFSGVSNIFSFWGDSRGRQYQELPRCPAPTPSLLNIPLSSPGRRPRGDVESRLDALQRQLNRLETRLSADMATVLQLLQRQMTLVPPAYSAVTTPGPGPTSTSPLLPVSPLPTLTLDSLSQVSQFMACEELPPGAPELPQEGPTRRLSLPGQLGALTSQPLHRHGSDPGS
Chain of Cytochrome P450 3A4 (Homo sapiens) (P08684 whole entry, looked up): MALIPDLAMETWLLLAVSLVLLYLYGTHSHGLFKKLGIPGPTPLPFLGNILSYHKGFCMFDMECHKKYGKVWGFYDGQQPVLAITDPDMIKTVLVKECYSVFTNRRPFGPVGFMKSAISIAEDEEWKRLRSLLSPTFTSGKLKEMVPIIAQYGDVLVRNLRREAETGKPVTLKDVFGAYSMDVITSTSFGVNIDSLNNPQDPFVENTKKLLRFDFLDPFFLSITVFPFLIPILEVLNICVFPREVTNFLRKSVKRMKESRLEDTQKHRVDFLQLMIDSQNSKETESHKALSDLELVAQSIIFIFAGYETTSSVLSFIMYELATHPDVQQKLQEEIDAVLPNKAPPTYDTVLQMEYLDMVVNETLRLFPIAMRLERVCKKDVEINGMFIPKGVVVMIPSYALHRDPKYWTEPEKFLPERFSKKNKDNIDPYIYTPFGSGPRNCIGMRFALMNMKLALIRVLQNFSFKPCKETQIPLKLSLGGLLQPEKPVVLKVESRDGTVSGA
Chain of Cytochrome P450 1A2 (Homo sapiens) (P05177 whole entry, looked up): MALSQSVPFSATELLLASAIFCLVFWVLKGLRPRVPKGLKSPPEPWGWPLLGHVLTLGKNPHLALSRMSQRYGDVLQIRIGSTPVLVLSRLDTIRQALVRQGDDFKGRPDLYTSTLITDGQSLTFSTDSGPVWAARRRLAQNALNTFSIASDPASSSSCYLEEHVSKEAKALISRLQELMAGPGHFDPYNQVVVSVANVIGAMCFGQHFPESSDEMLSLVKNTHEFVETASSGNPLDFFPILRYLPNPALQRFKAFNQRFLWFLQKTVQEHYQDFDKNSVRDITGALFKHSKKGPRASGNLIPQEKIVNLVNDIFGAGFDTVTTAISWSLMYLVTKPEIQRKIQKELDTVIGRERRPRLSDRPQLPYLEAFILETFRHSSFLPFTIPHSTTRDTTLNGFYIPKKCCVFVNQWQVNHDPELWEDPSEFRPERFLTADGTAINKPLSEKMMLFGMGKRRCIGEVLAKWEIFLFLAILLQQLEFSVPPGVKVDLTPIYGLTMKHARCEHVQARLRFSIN
Chain of Cytochrome P450 2C9 (Homo sapiens) (P11712 whole entry, looked up): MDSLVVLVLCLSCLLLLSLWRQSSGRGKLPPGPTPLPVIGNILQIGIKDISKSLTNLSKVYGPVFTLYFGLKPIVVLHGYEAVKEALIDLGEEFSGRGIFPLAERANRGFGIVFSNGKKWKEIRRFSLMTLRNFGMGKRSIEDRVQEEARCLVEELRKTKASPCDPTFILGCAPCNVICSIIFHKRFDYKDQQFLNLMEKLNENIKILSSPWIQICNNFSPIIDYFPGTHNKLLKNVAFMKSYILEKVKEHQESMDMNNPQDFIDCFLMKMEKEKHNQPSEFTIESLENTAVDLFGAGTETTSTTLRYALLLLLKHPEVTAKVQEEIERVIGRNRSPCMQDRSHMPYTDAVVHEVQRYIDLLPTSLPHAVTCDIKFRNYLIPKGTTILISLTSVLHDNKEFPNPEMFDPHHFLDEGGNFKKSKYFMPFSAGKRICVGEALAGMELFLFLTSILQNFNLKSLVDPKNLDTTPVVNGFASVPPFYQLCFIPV

As to `NC(=O)[C@H]1O[C@@H](O)[C@H](O)[C@@H](O)[C@@H]1O`, the Potency result in test [1] and in test [2] was “inactive” throughout.
Turning to `C[C@]12O[C@H](C[C@]1(O)CO)n1c3ccccc3c3c4c(c5c6ccccc6n2c5c31)CNC4=O`, the Potency result in test [1] and in test [2] was “inactive” throughout.
Consider `O=C(O)COc1ccccc1/C=N/NC(=O)c1ccncc1`, for which the Potency result in test [1] and in test [2] was “inactive” in each case.
`CC(=O)OCC(=O)[C@@]1(O)CC[C@H]2[C@@H]3CCC4=CC(=O)CC[C@]4(C)C3=CC[C@@]21C`: the Potency result in test [1] and in test [2] was “inactive” in each case.
In the case of `C=N[C@@H](C(=O)N[C@@H]1C(=O)N2[C@@H]1SC(C)(C)[C@@H]2C(=O)O)c1ccccc1`, the Potency entry in test [2] is “inactive”.
Consider `Oc1ccc(Cl)c2c1CCC2`, for which the Potency result in test [1] and in test [2] was “inactive” in each case.
Turning to `c1ccc2c(c1)OCC(CN1CCCCC1)O2` (configuration not stated), the Potency entry in test [2] was “inactive”.
As to `CCOC(=O)Cc1ccc(-c2ccccc2)cc1`, the Potency result in test [1] and in test [2] was “inactive” each time.
`CN(C/C=C/c1ccccc1)Cc1cccc2ccccc12`: the Potency result in test [1], in test [2] and in test [7] was “inactive” throughout. Moreover, the Potency was 0.977 µM (active) in test [3], 3.89 µM (active) in test [4], 12.9 µM (active) in test [5] and 2.39 µM (active) in test [6].
As to `O=C(O)/C=C/C(O)c1ccc(Cl)cc1` (configuration not stated), the Potency entry in test [1] and in test [2] was “inactive” throughout.
With `CC(C)=CCC/C(C)=C/CC/C(C)=C/CC/C(C)=C/CC1=C(C)C(=O)c2ccccc2C1=O`, the Potency result in test [2] is “inactive”.
As to `OCC1(CO)COC(C(Cl)(Cl)Cl)OC1`, the Potency result in test [1] and in test [2] was “inactive” in each case.
As for `O=C(O)c1ccc(NC2OC[C@@H](O)[C@H](O)[C@H]2O)cc1` (some centres not stated), the Potency result in test [2] was “inactive”.
In the case of `CC/C(=C(/c1ccc(O)cc1)c1ccc(OCCN(C)C)cc1)c1ccccc1`, the Potency in test [3] is 18.6 µM (active); in test [4], 37.2 µM (active); in test [8], 37.2 µM (active).
Consider `C[C@@H]1C[C@H]2[C@@H]3C[C@H](F)C4=CC(=O)C=C[C@]4(C)[C@@]3(Cl)[C@@H](O)C[C@]2(C)[C@H]1C(=O)COC(=O)C(C)(C)C`, for which the Potency entry in test [1] and in test [2] was “inactive” in each case.
